According to PubChem BioAssay AID1256 (The Scripps Research Institute Molecular Screening Center, 2008):
Some of the results follow. Unmarked numbers belong to inactive results. Cut-off read from the data, not from the text of the source: active = inhibition above about 20%; inactive = the rest.

Biological target: Neuropeptide Y receptor type 1 (Homo sapiens) (UniProt P25929)
Test: blockade of human NPY-Y1 in cells – counter-screen for NPY-Y2 antagonist project (AID 1256);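 note: cells challenged with NPY then isoproterenol with cAMP sensed through a CNG channel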
Details: cell-based NPY-Y1 antagonism counterscreen; at 3.6 µM; hits give high values

Neuropeptide Y receptor type 1 (Homo sapiens), sequence (P25929 whole entry, looked up): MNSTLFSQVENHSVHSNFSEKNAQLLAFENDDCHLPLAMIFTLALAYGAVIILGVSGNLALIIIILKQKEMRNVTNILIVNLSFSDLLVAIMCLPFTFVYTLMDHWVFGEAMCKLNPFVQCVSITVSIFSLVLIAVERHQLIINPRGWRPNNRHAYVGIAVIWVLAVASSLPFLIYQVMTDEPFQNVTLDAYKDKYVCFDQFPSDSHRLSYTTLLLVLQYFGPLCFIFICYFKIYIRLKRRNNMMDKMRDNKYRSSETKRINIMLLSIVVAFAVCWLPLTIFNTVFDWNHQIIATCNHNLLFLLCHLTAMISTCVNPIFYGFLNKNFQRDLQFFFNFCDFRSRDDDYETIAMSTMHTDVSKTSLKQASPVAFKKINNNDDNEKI

## O=C(COC(=O)c1ccccc1)Nc1ccc(Cl)cc1C(=O)c1ccccc1
  inhibition: 17.5%
